Experiment [1] can be described thus: yeast TOR pathway RPL19A-GFP modulators, primary screen, cell-based, S. cerevisiae, multiplex flow cytometry (AID 1862; in the data active means percent of DMSO control GFP below about 86%;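 further: lower values mimic rapamycin by blocking the RPL19A rise seen in DMSO cells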). The following applies: S. cerevisiae RPL19A-GFP strain, flow cytometry fluorescence, 3 h; at 10 µM; stronger effect = lower value.
Experiment [2] in a line: modulators of MEP2-GFP levels in yeast, primary screen, S. cerevisiae, multiplex flow cytometry (AID 1867;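 active means GFP response, as percent of the DMSO control, above the screen-wide mean plus 3 SD, about 139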;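 further: median GFP channel fluorescence of barcode-gated MEP2-GFP cells measured by flow cytometry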). The conditions noted are these: S. cerevisiae MEP2-GFP strain, 3 h, at 10 µM, stronger effect = higher value, 100% means same as DMSO wells. In general terms: A flow cytometer gives signals particle by particle.
The nature of experiment [3]: modulators of CIT2-GFP expression in yeast, primary screen, S. cerevisiae, GFP fusion, multiplex flow cytometry (AID 1870).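 Further: barcoded CIT2-GFP strain pooled with four other GFP strains with rapamycin as positive control; median GFP fluorescence per well over plate mean of DMSO wells so 100% = DMSO.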 The conditions noted are these: 3 h, at 10 µM, stronger effect = higher value.
Experiment [4] is described as follows: modulators of LAP4-GFP expression in yeast, primary screen, S. cerevisiae, multiplex flow cytometry (AID 1873;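 active means GFP signal, as percent of the solvent control, above the screen mean plus 3 SD, about 149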). The following applies: 3 h, at 10 µM, stronger effect = higher value.
Experiment [5] is described as follows: modulators of AGP1-GFP expression in yeast TOR pathway, primary screen, cell-based, multiplex flow cytometry, S. cerevisiae (AID 1887;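 active means GFP signal above the screen-wide mean plus 3 SD, that is over about 124.5% of the solvent control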;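 further: AGP1-GFP fusion strain of S. cerevisiae within a five-strain barcoded multiplex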). The following applies: 3 h, at 10 µM, stronger effect = higher value.
A short description of experiment [6]: inhibitors of CD8+ T cell-vesicle binding, pilot screen, LFA-1/ICAM-1 modulator project, MLPCN validation set, flow cytometry (AID 2523;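 active means response below a set limit, under 55% cells CD8-positive and vesicle-bound, and CD8 cells' 90th-percentile brightness under 279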;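 on vesicle binding response: mean PE anti-B7-1 fluorescence of CD8+ cells relative to row control; 100% = QL9-loaded vesicles with DMSO vehicle in the same plate row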). The conditions noted are these: 2C mouse CD8+ T cells, at 7 µM, stronger effect = lower value; double positive events: measured here: CD8+/vesicle+ event percentage.
Experiment [7] deals with Integrin beta-1 (Homo sapiens) + Integrin alpha-4 (Homo sapiens) (UniProt P13612+P05556). Briefly: inhibition of HUTS-21 binding to VLA-4, pilot screen, VLA-4 allosteric modulator project, U937 cells, HUTS-21 mAb, flow cytometry, validation set (AID 2674;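 active means inhibition above 50%, about 3 SD of the validation set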;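 further: antibody binding induced by the VLA-4 ligand LDV present at three times its Kd; 0% = LDV ligand with antibody and no compound and 100% = antibody without LDV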). The conditions noted are these: HUTS-21 LIBS mAb binding, at 6.7 µM, stronger effect = higher value, binding induced by LDV ligand.
Sequence of Integrin beta-1 (Homo sapiens) + Integrin alpha-4 (Homo sapiens) (P05556 whole entry, looked up): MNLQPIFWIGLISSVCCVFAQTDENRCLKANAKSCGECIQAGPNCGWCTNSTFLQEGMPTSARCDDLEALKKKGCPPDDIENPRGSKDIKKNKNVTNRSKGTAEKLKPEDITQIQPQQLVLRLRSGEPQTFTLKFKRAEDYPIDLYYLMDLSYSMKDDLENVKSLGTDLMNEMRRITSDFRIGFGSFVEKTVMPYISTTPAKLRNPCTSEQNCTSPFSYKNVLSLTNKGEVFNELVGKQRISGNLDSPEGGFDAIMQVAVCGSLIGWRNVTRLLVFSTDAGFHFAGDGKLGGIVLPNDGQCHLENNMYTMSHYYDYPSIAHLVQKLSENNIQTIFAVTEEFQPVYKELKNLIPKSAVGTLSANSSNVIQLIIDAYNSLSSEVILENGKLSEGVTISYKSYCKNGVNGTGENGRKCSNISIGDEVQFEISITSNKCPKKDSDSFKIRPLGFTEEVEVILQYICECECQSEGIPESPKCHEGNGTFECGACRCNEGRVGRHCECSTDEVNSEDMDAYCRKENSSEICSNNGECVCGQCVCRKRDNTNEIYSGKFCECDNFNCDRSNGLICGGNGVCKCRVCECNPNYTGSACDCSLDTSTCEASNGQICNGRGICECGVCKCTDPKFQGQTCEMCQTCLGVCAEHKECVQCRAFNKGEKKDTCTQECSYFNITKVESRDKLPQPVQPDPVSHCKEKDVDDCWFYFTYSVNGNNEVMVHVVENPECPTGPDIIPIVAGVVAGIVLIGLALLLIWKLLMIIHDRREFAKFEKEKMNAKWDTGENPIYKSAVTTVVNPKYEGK
Sequence of Integrin beta-1 (Homo sapiens) + Integrin alpha-4 (Homo sapiens) (P13612 whole entry, looked up): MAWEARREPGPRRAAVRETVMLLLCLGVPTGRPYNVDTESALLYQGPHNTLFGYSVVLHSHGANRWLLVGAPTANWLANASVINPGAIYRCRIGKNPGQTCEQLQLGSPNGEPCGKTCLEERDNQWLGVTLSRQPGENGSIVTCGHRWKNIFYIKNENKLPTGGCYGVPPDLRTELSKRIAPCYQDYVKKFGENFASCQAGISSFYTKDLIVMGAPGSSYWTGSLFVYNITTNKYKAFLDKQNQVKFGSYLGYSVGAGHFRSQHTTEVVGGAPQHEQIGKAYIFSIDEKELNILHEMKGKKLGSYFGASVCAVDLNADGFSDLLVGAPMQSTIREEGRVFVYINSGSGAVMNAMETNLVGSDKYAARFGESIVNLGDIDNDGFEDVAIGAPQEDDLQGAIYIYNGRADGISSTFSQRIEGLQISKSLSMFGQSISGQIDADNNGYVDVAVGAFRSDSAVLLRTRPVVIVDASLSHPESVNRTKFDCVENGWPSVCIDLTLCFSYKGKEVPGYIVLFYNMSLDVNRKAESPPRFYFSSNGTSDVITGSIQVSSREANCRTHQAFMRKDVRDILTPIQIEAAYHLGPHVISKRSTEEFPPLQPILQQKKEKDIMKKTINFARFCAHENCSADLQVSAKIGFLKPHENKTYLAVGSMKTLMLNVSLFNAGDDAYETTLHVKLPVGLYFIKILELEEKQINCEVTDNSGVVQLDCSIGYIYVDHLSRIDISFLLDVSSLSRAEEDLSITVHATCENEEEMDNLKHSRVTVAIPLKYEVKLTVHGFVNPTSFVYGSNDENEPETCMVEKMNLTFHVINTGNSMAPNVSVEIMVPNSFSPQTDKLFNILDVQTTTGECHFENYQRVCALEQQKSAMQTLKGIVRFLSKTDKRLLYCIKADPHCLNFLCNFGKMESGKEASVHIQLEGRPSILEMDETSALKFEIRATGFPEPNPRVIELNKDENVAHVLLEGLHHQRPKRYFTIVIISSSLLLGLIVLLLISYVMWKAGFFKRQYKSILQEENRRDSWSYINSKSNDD

Experiment [8] can be described thus: superoxide lowering in aged yeast cells, pilot screen, validation compound set (AID 2706;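 active means superoxide response below 65% of plate, a cut near 3 SD across the whole screen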;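 further: yeast exposed to compound for one week at 30 degrees C before staining; 100% = mean of all compound wells on the same plate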). The conditions noted are these: S. cerevisiae aging, superoxide DHE fluorescence; at 10 µM; stronger effect = lower value.
The target of experiment [9] is Beta-adrenergic receptor kinase 1 (Homo sapiens) (UniProt P25098). In words: GRK2 binders displacing RNA aptamer, biochemical, validation, human GRK2, bead flow cytometry (AID 488806;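 active means aptamer binding inhibition above 30%, about 3 SD of noise from non-fluorescent compounds; inactive means inhibition at or below 30%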). The following applies: bead-bound GRK2, FAM-aptamer displacement, at 10 µM, stronger effect = higher value.
Sequence of Beta-adrenergic receptor kinase 1 (Homo sapiens) (P25098 whole entry, looked up): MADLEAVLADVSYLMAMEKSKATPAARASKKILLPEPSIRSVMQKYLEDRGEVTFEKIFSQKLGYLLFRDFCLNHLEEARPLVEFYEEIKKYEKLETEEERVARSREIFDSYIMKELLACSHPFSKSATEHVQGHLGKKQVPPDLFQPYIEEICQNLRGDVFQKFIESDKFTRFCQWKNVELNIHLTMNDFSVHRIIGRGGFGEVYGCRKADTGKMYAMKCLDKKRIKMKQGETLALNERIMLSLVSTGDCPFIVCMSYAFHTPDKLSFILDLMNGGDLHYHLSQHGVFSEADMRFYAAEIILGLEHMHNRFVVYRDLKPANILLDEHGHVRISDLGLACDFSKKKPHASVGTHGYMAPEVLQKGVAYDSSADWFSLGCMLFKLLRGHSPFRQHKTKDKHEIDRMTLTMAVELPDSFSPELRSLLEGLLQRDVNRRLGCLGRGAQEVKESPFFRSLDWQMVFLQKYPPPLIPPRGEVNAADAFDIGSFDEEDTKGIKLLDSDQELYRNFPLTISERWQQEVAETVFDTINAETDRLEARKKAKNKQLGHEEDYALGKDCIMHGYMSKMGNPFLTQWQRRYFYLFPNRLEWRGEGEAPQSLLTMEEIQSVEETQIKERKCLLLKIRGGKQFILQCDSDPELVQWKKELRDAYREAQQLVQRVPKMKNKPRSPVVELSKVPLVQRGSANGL
Experiment [10] has as its target Beta-2 adrenergic receptor (Homo sapiens) (UniProt P07550). In words: beta2AR agonists driving receptor internalization, pilot screen, cell-based, FAP fluorogen, flow cytometry, validation set (AID 504459;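 active means percent response above 42, roughly 3 SD of non-fluorescent test compounds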;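 further: agonist-driven loss of surface beta2AR via internalization measured by FAP dye flow cytometry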). The following applies: Am2.2-beta2AR cells, FAP surface receptor flow cytometry; at 10 µM; stronger effect = higher value.
Experiment [11] concerns the target AP-2 complex subunit beta (Homo sapiens) (UniProt P63010). In words: inhibitors of arrestin peptide binding to AP2, pilot screen, biochemical, validation set, GST-AP2 beads, flow cytometry (AID 504541;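 active means inhibition above 54%, about 3 SD of non-fluorescent compounds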;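 further: AP2 carries R879A mutation and is captured from E. coli lysate; bead-bound FITC arrestin peptide fluorescence measuring arrestin peptide binding to AP2; 0% = DMSO wells and 100% = excess unlabeled arrestin peptide control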). The conditions noted are these: FITC arrestin peptide, at 10 µM, stronger effect = higher value, AP2 beta2 appendage fragment, R879A mutant.
Experiment [12] in a line: yeast V-ATPase proton transport modulators, S. cerevisiae, pHLuorin, HTS validation (AID 504600; in the data active means response above about 15%;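 further: plate controls were DMSO for no effect and reference compound for full effect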). The conditions noted are these: S. cerevisiae pHLuorin cytosolic pH, at 10 µM, stronger effect = higher value.
In experiment [13] the test system is anti-desmoglein-3 scFv antibody binding to human DSG3. Briefly: inhibitors of anti-DSG3 scFv binding to DSG3, pilot screen, biochemical, validation compound set, bead-based, flow cytometry (AID 588368;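 active means binding below the plate cutoff, the plate median minus 3 SD, with a reading above zero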;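 further: signal is the median channel fluorescence of bead-bound GFP antibody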). The conditions noted are these: Protein G beads, DSG3-Fc, scFv-GFP binding, at 10 µM, stronger effect = lower value.
Experiment [14] can be described thus: inhibitors of fungal efflux pumps CDR1, CDR2, MDR1, pilot screen, validation compound set, multiplex, phenotypic (AID 588506;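 active means efflux inhibition above 0.42, the validation set average plus 4 SD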;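 further: Nile Red retained in cells so higher fluorescence means more efflux inhibition; 0 = negative control wells and 1 = enniatin B 25 µM full block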). The conditions noted are these: S. cerevisiae pump-expressing triplex, Nile Red efflux flow cytometry; at 10 µM; stronger effect = higher value; the pumps come from Candida albicans.
For experiment [15], the target named is ATP-binding cassette sub-family B member 6 (Homo sapiens) (UniProt Q9NP58). Briefly: ABCB6 transporter inhibitors, pilot screen, K562-ABCB6 cells, flow cytometry, validation set (AID 588550;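 active means inhibition above the screen-wide mean plus 3 SD, about 51%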;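 further: 0% = DMSO wells and 100% = benzethonium chloride 70 µM positive control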). The following applies: K562-ABCB6 porphyrin accumulation, 1 h, at 10 µM, stronger effect = higher value.
Sequence of ATP-binding cassette sub-family B member 6 (Homo sapiens) (Q9NP58 whole entry, looked up): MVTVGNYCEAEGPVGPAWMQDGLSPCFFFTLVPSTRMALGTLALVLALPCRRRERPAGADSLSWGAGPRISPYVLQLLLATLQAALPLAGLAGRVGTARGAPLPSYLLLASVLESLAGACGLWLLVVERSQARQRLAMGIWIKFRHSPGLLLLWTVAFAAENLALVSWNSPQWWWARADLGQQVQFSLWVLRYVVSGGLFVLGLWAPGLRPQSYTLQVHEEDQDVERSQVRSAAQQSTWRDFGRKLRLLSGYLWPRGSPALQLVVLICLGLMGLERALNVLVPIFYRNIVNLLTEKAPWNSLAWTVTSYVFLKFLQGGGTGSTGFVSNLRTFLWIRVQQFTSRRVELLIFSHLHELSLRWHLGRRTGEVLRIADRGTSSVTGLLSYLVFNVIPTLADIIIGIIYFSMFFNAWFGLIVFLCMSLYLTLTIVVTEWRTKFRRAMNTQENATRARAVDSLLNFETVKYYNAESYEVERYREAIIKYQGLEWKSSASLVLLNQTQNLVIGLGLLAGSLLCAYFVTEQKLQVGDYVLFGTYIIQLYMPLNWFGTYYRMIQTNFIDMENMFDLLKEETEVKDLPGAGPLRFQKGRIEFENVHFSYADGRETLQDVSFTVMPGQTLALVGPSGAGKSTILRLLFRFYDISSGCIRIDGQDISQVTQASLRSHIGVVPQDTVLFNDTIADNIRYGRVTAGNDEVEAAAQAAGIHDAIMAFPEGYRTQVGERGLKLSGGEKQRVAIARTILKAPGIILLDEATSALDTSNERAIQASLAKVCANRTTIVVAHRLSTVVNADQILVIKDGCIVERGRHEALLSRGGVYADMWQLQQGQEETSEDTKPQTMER
The nature of experiment [16]: promoters of myeloid differentiation in arrested cells, primary screen, cell-based, GFP/MAC1 double positive, flow cytometry, validation set (AID 588685;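 active means differentiation response of at least 50%, scaled between solvent and reference control, from cells with both markers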;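 further: compound exposure lasts four days before antibody staining and flow analysis; 0% = DMSO wells and 100% = 5 µM fulvestrant positive control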). The conditions noted are these: ER-HoxA9 marrow cells, stronger effect = higher value, normalized: vehicle 0, fulvestrant 100.

This note sets out measurements from PubChem BioAssay.

Molecules are shown by their SMILES. Results filed as inconclusive are left out. Calls of active or inactive are those of the source.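 How the source made its calls, unless noted: active means percent response above a set limit, the screen-wide mean plus 3 SD (cut at about 130% in these data); inactive means the rest.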

Sequence of AP-2 complex subunit beta (Homo sapiens) (P63010 whole entry, looked up, the tested form may be a part, one chain of several): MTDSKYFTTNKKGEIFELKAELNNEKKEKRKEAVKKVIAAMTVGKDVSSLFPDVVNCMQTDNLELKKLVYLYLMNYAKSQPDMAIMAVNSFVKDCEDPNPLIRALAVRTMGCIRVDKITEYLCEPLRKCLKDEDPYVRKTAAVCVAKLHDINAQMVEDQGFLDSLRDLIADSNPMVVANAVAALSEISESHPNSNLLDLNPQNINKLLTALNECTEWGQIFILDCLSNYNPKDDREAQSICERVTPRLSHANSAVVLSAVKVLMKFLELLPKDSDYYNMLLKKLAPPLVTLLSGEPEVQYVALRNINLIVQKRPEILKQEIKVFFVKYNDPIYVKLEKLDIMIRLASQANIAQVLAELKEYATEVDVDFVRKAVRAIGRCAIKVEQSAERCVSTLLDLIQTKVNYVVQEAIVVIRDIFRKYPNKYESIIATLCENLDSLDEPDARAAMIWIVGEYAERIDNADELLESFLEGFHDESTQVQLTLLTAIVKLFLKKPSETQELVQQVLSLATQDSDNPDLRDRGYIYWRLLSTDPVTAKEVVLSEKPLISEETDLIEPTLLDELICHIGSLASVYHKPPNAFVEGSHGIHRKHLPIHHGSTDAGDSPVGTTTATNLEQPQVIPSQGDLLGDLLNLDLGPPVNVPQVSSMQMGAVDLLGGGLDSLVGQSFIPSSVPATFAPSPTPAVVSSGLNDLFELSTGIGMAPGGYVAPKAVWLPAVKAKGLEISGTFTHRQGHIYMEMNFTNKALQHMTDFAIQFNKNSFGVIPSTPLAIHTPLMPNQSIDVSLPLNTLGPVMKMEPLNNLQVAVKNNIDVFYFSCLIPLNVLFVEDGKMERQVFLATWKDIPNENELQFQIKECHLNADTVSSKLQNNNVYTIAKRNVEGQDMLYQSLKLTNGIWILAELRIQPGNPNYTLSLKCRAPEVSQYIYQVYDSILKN
Sequence of Beta-2 adrenergic receptor (Homo sapiens) (P07550 whole entry, looked up): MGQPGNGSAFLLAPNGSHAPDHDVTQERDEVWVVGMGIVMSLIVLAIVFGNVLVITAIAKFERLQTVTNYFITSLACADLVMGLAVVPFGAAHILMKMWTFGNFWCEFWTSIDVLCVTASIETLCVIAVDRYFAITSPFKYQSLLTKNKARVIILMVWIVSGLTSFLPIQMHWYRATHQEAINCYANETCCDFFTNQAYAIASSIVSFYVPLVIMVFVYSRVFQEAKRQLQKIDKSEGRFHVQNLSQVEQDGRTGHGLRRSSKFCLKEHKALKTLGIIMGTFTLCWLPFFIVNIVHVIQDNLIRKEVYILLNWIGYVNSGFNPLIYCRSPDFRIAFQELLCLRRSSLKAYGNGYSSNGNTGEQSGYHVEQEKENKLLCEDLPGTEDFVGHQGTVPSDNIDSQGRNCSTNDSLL

As for `Cc1ccc(S(=O)(=O)N2CCC(C(=O)N[C@@H](C)C(=O)NC3CCS(=O)(=O)C3)CC2)cc1` (stereo partly drawn), the percent of DMSO control GFP in experiment [1] is 101% (inactive). The GFP response vs DMSO in experiment [2] was 96.6% (inactive); in [4], 89.3% (inactive). The percent response of DMSO control in experiment [3] was 106% (inactive). The GFP response, % of DMSO in [5] was 96.3% (inactive). The molecule also displayed a double positive events in experiment [6] of 57.7%. Further, in experiment [6], the vesicle binding response is 144% (inactive). The inhibition (in general, the drop in the measured response relative to a control, in per cent) was 12.3% (inactive) in experiment [7], -5.24% (inactive) in experiment [11] and 13% (inactive) in [15]. Further, the superoxide response (% of plate) in experiment [8] was 103% (inactive). The aptamer binding inhibition in [9] was 4% (inactive). The response in experiment [10] is -1.25% (inactive); in [12] it was 22.5% (active). Further, in [13], the binding (% of control) is 103% (inactive). In addition, in [14], the efflux inhibition (fraction of control) was 0.1 (inactive). The differentiation response in experiment [16] is -13.3% (inactive).
Turning to `Cc1ccc(C(=O)COC(=O)c2cnccn2)cc1[N+](=O)[O-]`, the percent of DMSO control GFP in experiment [1] was 99.1% (inactive). For the same molecule, the GFP response vs DMSO was 99.6% (inactive) in [2] and 82% (inactive) in [4]. Also, the percent response of DMSO control in experiment [3] is 110% (inactive). Further, the GFP response, % of DMSO in experiment [5] was 82.5% (inactive). Moreover, the double positive events in [6] came to 58.1%. Further, the vesicle binding response in experiment [6] was 226% (inactive). Moreover, the inhibition in experiment [7] was -18.2% (inactive); in experiment [11], -6.78% (inactive); in [15], 12% (inactive). The superoxide response (% of plate) in [8] is 97.6% (inactive). Moreover, the aptamer binding inhibition in experiment [9] is 4% (inactive). Further, the response in experiment [10] was -3.42% (inactive); in experiment [12], -1.08% (inactive). Further, in experiment [13], the binding (% of control) is 103% (inactive). In addition, the efflux inhibition (fraction of control) in experiment [14] is 0.01 (inactive). The differentiation response in [16] is -21.6% (inactive).
Regarding `CCC1CCc2c(sc(NC(=O)c3cccnc3)c2C(N)=O)C1` (stereo not drawn), the percent of DMSO control GFP in experiment [1] was 97.6% (inactive). Besides, the results for the GFP response vs DMSO in [2] and in experiment [4] were 102% (inactive) and 108% (inactive), respectively. The percent response of DMSO control in experiment [3] is 96.4% (inactive). Also, the GFP response, % of DMSO in experiment [5] was 107% (inactive). For the same molecule, the double positive events in [6] worked out at 64.4%. Besides, the vesicle binding response in experiment [6] is 252% (inactive). The inhibition in experiment [7] is -38.6% (inactive); in experiment [11], 5.47% (inactive); in experiment [15], 14% (inactive). The superoxide response (% of plate) in experiment [8] is 99.6% (inactive). In addition, in [9], the aptamer binding inhibition is 7% (inactive). The response was -24.4% (inactive) in [10] and -30.9% (inactive) in [12]. Further, in experiment [13], the binding (% of control) was 98.3% (inactive). Further, the efflux inhibition (fraction of control) in experiment [14] was -0.09 (inactive). Moreover, the differentiation response in experiment [16] was 38.4% (inactive).
Regarding `OCCN(CCO)c1nc(N2CCCCC2)c2nc(N(CCO)CCO)nc(N3CCCCC3)c2n1`, the percent of DMSO control GFP in experiment [1] was 105% (inactive). The GFP response vs DMSO in experiment [2] is 102% (inactive); in experiment [4] it was 107% (inactive). In [3], the percent response of DMSO control was 100% (inactive). In addition, the GFP response, % of DMSO in experiment [5] is 108% (inactive). Besides, in experiment [6], the double positive events is 62.5%. In addition, the vesicle binding response in experiment [6] is 175% (inactive). In addition, the inhibition is -9.63% (inactive) in [7], 18.6% (inactive) in experiment [11] and -6% (inactive) in experiment [15]. Also, in experiment [8], the superoxide response (% of plate) was 98% (inactive). In addition, the aptamer binding inhibition in [9] was 3% (inactive). Moreover, the response in experiment [10] was 7.65% (inactive); in experiment [12], 15.4% (active). The binding (% of control) in experiment [13] was 106% (inactive). Also, the efflux inhibition (fraction of control) in experiment [14] is 0.08 (inactive). The differentiation response in experiment [16] was -7.94% (inactive).
